Data taken from paper PMC11006913.

How the values were obtained:
Assay in all cases: PBM; 200 nM protein, PBS
Settings in all cases: dsDNA, one strand shown
VAX1 [1] = biological target: VAX1 (Homo sapiens, UniProt Q5SQQ9 86-172)
VAX1 [2] = biological target: VAX1 (Homo sapiens, UniProt Q5SQQ9 86-172, T142I)
VAX1 [3] = biological target: VAX1 (Homo sapiens, UniProt Q5SQQ9 86-172, K157R)
HOXD13 = HOXD13 (Homo sapiens, UniProt P35453 263-343, T313A)
Chain of HOXD13 (P35453 263-343 T313A): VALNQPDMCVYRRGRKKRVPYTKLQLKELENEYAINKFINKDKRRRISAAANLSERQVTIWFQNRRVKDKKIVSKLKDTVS

Chain of VAX1 (Homo sapiens, UniProt Q5SQQ9 86-172) (Q5SQQ9 86-172): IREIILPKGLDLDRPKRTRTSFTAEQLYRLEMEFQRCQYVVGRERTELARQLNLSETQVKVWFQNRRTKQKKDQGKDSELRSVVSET
Chain of VAX1 (Homo sapiens, UniProt Q5SQQ9 86-172, T142I) (Q5SQQ9 86-172 T142I): as the sequence (Q5SQQ9 86-172) above, with T57I counted along it
Chain of VAX1 (Homo sapiens, UniProt Q5SQQ9 86-172, K157R) (Q5SQQ9 86-172 K157R): as the sequence (Q5SQQ9 86-172) above, with K72R counted along it

| Sequence | binding signal (VAX1 [1]) | binding signal (VAX1 [2]) | binding signal (VAX1 [3]) | binding signal (HOXD13) |
| --- | --- | --- | --- | --- |
| CCGGCTTC | 6.96 upbm affinity estimate (log intensity, higher = more binding, comparable within an allelic series) | 7.09 upbm affinity estimate (log intensity, higher = more binding, comparable within an allelic series) | 6.93 upbm affinity estimate (log intensity, higher = more binding, comparable within an allelic series) |  |
| CGGAGACC | 6.9 upbm affinity estimate (log intensity, higher = more binding, comparable within an allelic series) | 7.22 upbm affinity estimate (log intensity, higher = more binding, comparable within an allelic series) | 7.28 upbm affinity estimate (log intensity, higher = more binding, comparable within an allelic series) |  |
| ATTATTCC | 10.3 upbm affinity estimate (log intensity, higher = more binding, comparable within an allelic series) | 10.1 upbm affinity estimate (log intensity, higher = more binding, comparable within an allelic series) | 10.1 upbm affinity estimate (log intensity, higher = more binding, comparable within an allelic series) |  |
| ATTTATAA | 10.7 upbm affinity estimate (log intensity, higher = more binding, comparable within an allelic series) | 10.5 upbm affinity estimate (log intensity, higher = more binding, comparable within an allelic series) | 10.4 upbm affinity estimate (log intensity, higher = more binding, comparable within an allelic series) |  |
| CAACGCGG | 7.3 upbm affinity estimate (log intensity, higher = more binding, comparable within an allelic series) | 7.21 upbm affinity estimate (log intensity, higher = more binding, comparable within an allelic series) | 7.43 upbm affinity estimate (log intensity, higher = more binding, comparable within an allelic series) |  |
| CGTAATGA | 12.7 upbm affinity estimate (log intensity, higher = more binding, comparable within an allelic series) | 12.2 upbm affinity estimate (log intensity, higher = more binding, comparable within an allelic series) | 12.2 upbm affinity estimate (log intensity, higher = more binding, comparable within an allelic series) |  |
| AGGTAAAT | 10.4 upbm affinity estimate (log intensity, higher = more binding, comparable within an allelic series) | 10.2 upbm affinity estimate (log intensity, higher = more binding, comparable within an allelic series) | 10.2 upbm affinity estimate (log intensity, higher = more binding, comparable within an allelic series) |  |
| TAATACCA | 10.2 upbm affinity estimate (log intensity, higher = more binding, comparable within an allelic series) | 9.86 upbm affinity estimate (log intensity, higher = more binding, comparable within an allelic series) | 9.87 upbm affinity estimate (log intensity, higher = more binding, comparable within an allelic series) |  |
| AATATGCT | 9.71 upbm affinity estimate (log intensity, higher = more binding, comparable within an allelic series) | 9.56 upbm affinity estimate (log intensity, higher = more binding, comparable within an allelic series) | 9.53 upbm affinity estimate (log intensity, higher = more binding, comparable within an allelic series) |  |
| AGCCATTA | 11.7 upbm affinity estimate (log intensity, higher = more binding, comparable within an allelic series) | 11.3 upbm affinity estimate (log intensity, higher = more binding, comparable within an allelic series) | 11.2 upbm affinity estimate (log intensity, higher = more binding, comparable within an allelic series) |  |
| ACTATTAA |  |  |  | 11.6 upbm affinity estimate (log intensity, higher = more binding, comparable within an allelic series) |
| CATTTAAG | 10.9 upbm affinity estimate (log intensity, higher = more binding, comparable within an allelic series) | 10.6 upbm affinity estimate (log intensity, higher = more binding, comparable within an allelic series) | 10.6 upbm affinity estimate (log intensity, higher = more binding, comparable within an allelic series) |  |
| CCTTCGCC | 7.18 upbm affinity estimate (log intensity, higher = more binding, comparable within an allelic series) | 7.38 upbm affinity estimate (log intensity, higher = more binding, comparable within an allelic series) | 7.16 upbm affinity estimate (log intensity, higher = more binding, comparable within an allelic series) |  |
| CTGAGCCC | 7.3 upbm affinity estimate (log intensity, higher = more binding, comparable within an allelic series) | 7.49 upbm affinity estimate (log intensity, higher = more binding, comparable within an allelic series) | 7.38 upbm affinity estimate (log intensity, higher = more binding, comparable within an allelic series) |  |
| ACTAAAGA | 9.49 upbm affinity estimate (log intensity, higher = more binding, comparable within an allelic series) | 9.21 upbm affinity estimate (log intensity, higher = more binding, comparable within an allelic series) | 9.23 upbm affinity estimate (log intensity, higher = more binding, comparable within an allelic series) |  |
| ACTAACGA | 9.28 upbm affinity estimate (log intensity, higher = more binding, comparable within an allelic series) | 8.88 upbm affinity estimate (log intensity, higher = more binding, comparable within an allelic series) | 9.23 upbm affinity estimate (log intensity, higher = more binding, comparable within an allelic series) |  |
| ATATGGAC | 9.25 upbm affinity estimate (log intensity, higher = more binding, comparable within an allelic series) | 8.78 upbm affinity estimate (log intensity, higher = more binding, comparable within an allelic series) | 8.81 upbm affinity estimate (log intensity, higher = more binding, comparable within an allelic series) |  |
| AGTCAGGG | 7.19 upbm affinity estimate (log intensity, higher = more binding, comparable within an allelic series) | 7.36 upbm affinity estimate (log intensity, higher = more binding, comparable within an allelic series) | 7.15 upbm affinity estimate (log intensity, higher = more binding, comparable within an allelic series) |  |
| CCGGTGCC | 7.09 upbm affinity estimate (log intensity, higher = more binding, comparable within an allelic series) | 7.25 upbm affinity estimate (log intensity, higher = more binding, comparable within an allelic series) | 7.13 upbm affinity estimate (log intensity, higher = more binding, comparable within an allelic series) |  |
| CGCGGCAC | 6.77 upbm affinity estimate (log intensity, higher = more binding, comparable within an allelic series) | 7.02 upbm affinity estimate (log intensity, higher = more binding, comparable within an allelic series) | 7.21 upbm affinity estimate (log intensity, higher = more binding, comparable within an allelic series) |  |
| CGCGCTAG | 7.18 upbm affinity estimate (log intensity, higher = more binding, comparable within an allelic series) | 7.3 upbm affinity estimate (log intensity, higher = more binding, comparable within an allelic series) | 7.16 upbm affinity estimate (log intensity, higher = more binding, comparable within an allelic series) |  |
| GCCAAGGC | 7.09 upbm affinity estimate (log intensity, higher = more binding, comparable within an allelic series) | 7.33 upbm affinity estimate (log intensity, higher = more binding, comparable within an allelic series) | 6.97 upbm affinity estimate (log intensity, higher = more binding, comparable within an allelic series) |  |
| GCGCCGGA | 7.27 upbm affinity estimate (log intensity, higher = more binding, comparable within an allelic series) | 7.29 upbm affinity estimate (log intensity, higher = more binding, comparable within an allelic series) | 7.2 upbm affinity estimate (log intensity, higher = more binding, comparable within an allelic series) |  |
| AGCCGGTG | 7.24 upbm affinity estimate (log intensity, higher = more binding, comparable within an allelic series) | 7.45 upbm affinity estimate (log intensity, higher = more binding, comparable within an allelic series) | 7.26 upbm affinity estimate (log intensity, higher = more binding, comparable within an allelic series) |  |
| AGGGCCCT | 7.2 upbm affinity estimate (log intensity, higher = more binding, comparable within an allelic series) | 7.19 upbm affinity estimate (log intensity, higher = more binding, comparable within an allelic series) | 7.36 upbm affinity estimate (log intensity, higher = more binding, comparable within an allelic series) |  |
| GCGGGAGC | 7.11 upbm affinity estimate (log intensity, higher = more binding, comparable within an allelic series) | 7.36 upbm affinity estimate (log intensity, higher = more binding, comparable within an allelic series) | 7.04 upbm affinity estimate (log intensity, higher = more binding, comparable within an allelic series) |  |
| GTGATAAC | 9.19 upbm affinity estimate (log intensity, higher = more binding, comparable within an allelic series) | 8.78 upbm affinity estimate (log intensity, higher = more binding, comparable within an allelic series) | 8.95 upbm affinity estimate (log intensity, higher = more binding, comparable within an allelic series) |  |
